Tb PGK inh: blocks T. brucei phosphoglycerate kinase; AID 602233; Potency, µM (series often up to 57.5 µM), without a hit: at the top dose activity change, negative = inhibition, hits mostly inhibitors; 380,000 tested, 0.043% active; PGK/GAPDH coupled, Kinase-Glo luminescence, 60 min; P07378; also: nearly all actives have a fitted effect of over 60% in size
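Recombinant glycosomal PGK reaction used 1,3-bisphosphoglycerate generated in-well by GAPDH (100nM final) in 100mM TEA pH 7.6, 5mM MgCl2, 0.01% Tween-20. After 60 minutes at room temperature, ATP was read by Kinase-Glo Plus luminescence end-point.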
BLM helicase inh: Bloom syndrome helicase (human) inhibition. Potency, µM (top dose mostly 56.1 µM), for the others: at the top dose activity change, negative = inhibition, most hits filed as inhibitors. P54132. 350,000 tested, 0.2% active. recombinant BLM DNA unwinding, fluorescence dequenching;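 also: plate controls were vehicle for no effect and no enzyme for full effect; nearly all actives have a fitted effect of over 35% in size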
TDP1 block: inhibitors of human tyrosyl-DNA phosphodiesterase TDP1; 350,000 tested, 0.28% active; recombinant TDP1, AlphaScreen DNA substrate cleavage; Potency, µM (highest dose often 130 µM), for inactives: at the highest dose activity change, negative = inhibition, actives largely listed as inhibitors; AID 485290; also: nearly all actives have a fitted effect of over 40% in size
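Steps: enzyme plus compound, 15 min RT; add biotin/phosphotyrosine-FITC oligonucleotide (15 nM final), react 5 min; add donor/acceptor beads (10 ug/ml final), 10 min; read AlphaScreen. Tdp1 at 1 nM final.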
GLS inh: glutaminase GLS (human) inhibition. GLS enzymatic activity, qHTS titration. Potency, µM (highest dose often 45.5 µM), inactives show at the top dose activity change, negative = inhibition, actives largely listed as inhibitors. 410,000 tested, 0.21% active. AID 624170
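hKGA in 45 mM KH2PO4 pH 8.2, 0.02% Tween-20 with pin-transferred compounds; 1 mM L-glutamine (stock) plus glutamate oxidase/HRP/Amplex Red coupling added. Fluorescence read initially and after 30 min at RT.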
RECQ1 inh: inhibitors of human RECQ1 DNA helicase; P46063; RECQ1 DNA unwinding, red fluorescence kinetic read; Potency, µM (highest dose often 57.3 µM), for inactives: at the top dose activity, negative = inhibition, hits mostly inhibitors; 240,000 tested, 0.54% active;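 also: plate controls were vehicle for no effect and no enzyme for full effect; nearly all actives have a fitted effect of over 30% in size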
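50 nM RECQ1T1 preincubated 15 min with compound in Tris pH 8.0 buffer with MgCl2, DTT, Tween-20 and 2.5 ug/ml poly(dI-dC); started with 200 nM TAMRA/BHQ-2 forked duplex and 2 mM ATP. Unwinding read as fluorescence (525/598 nm), two reads 2 h apart.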
APEX1 inh: APE1 (human) endonuclease inhibition. P27695. recombinant APE1, TAMRA/BHQ-2 abasic DNA cleavage fluorescence. Potency, µM (top dose mostly 65.8 µM), for inactives: top-dose activity change, negative = inhibition, usual class: inhibitors. 350,000 tested, 0.35% active;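 also: plate controls were vehicle for no effect and reference inhibitor for full effect; nearly all actives have a fitted effect of over 55% in size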
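Step 1: APE1 (0.75 nM) with compound, 15 min RT. Step 2: add 50 nM fluorophore/quencher THF duplex. Step 3: three fluorescence reads 60 s apart (525/598 nm); read 3 minus read 1 = reaction progress.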
Numbers without * were called inactive; i = inactive; ? = inconclusive; . = no result given; ! = a repeat was not active; [ ] = remark or other dose. Rows were chosen to be rich in hits. Some 0.85% of all compounds tested hit in one or more screens of this group. Calls follow the shape of the dose curve; as a rule, active = well fitted curve in the direction sought with a large enough effect; inconclusive = small, poorly fitted or top-dose-only effect, or another doubt; inactive = no such curve, though single readings can be large; an effect the other way counts as inactive or inconclusive. Unless noted, % is scaled to controls: 0 for no effect and ±100 for the full control effect; potency is read from the fitted curve at half-maximal effect.

SMILES	Tb PGK inh	BLM helicase inh	TDP1 block	GLS inh	RECQ1 inh	APEX1 inh
COc1ccc2c(c1)C(c1ccccc1OC)CC(=O)O2 (configuration not stated)	.	1%[75.6 µM]	13µM*	.	-24%[81.1 µM]	-5%
C/C(=N\Nc1ccc(Cl)c(C(=O)O)c1)c1cc2ccccc2o1	0%	4%	9%	10µM*	-2%	2%
CNc1n[nH]c(=S)s1	-4%	3%	.	14µM*	-15%	-4%
CCC(C)NC(=O)CSC1=Nc2ccccc2C2=NC(c3ccccc3)C(=O)N12 (configuration not stated)	-1%	2%	4%	13µM*	i	4%
COc1ccc(CN(Cc2ccccc2)C(=O)c2ccccc2N)cc1COc1ccc(NC(C)=O)cc1	.	.	1%	.	.	.
COc1ccccc1CNc1ncncc1-c1ccccc1C(F)(F)F	.	-2%	.	.	-7%	-1%
CC(=O)Nc1n[nH]c(=S)s1	i	.	.	?	.	.
O=C1c2ccccc2C(=O)N1/N=C/c1ccc(O)c(O)c1	-1%	-7%	-10%	2.5µM*	-28%	?
CC(=O)Nc1ccccc1OC1=N[S+](=O)([O-])c2ccccc21	.	.	0%	.	.	.
COc1ccc(Cn2c3nc4ccccc4nc3c3c(=O)n(Cc4ccco4)c(C)nc32)cc1	.	?	32µM*	.	3.5µM*	?
CC(C)[C@H](N)C(=O)N[C@@H](CCC(N)=O)C(=O)NCC(=O)N[C@@H](CCC(=O)O)C(=O)N[C@@H](CCC(=O)O)C(=O)N[C@@H](CO)C(=O)N[C@@H](CC(N)=O)C(=O)N[C@@H](CC(=O)O)C(=O)N[C@@H](CCCCN)C(=O)O	.	0%	10%	.	-10%	-5%
CCc1ccc(-n2cccc2/C=C2/C(=N)N3C(=NC2=O)SN=C3S(C)(=O)=O)cc1	-12%	?	4%	-1%	35µM*	?
COc1cc([C@@H]2c3cc4c(cc3C(O[C@@H]3O[C@@H]5COC(c6cccs6)O[C@H]5[C@H](O)[C@H]3O)C3COC(=O)[C@@H]32)OCO4)cc(OC)c1O (some centres not stated)	.	.	.	.	.	-1%
Cc1cc(C(=O)NNS(=O)(=O)c2cc(C(=O)O)ccc2Cl)c(C)n1-c1ccccc1	-14%	.	.	20µM*	.	-34%
C=CCOc1ccc(/C=N/NC(=O)C(=O)N2CCCCCC2)cc1OC	5%	1%	4%	8%	.	-2%
CCCC(NC(=O)Cc1c(C)c2cc3c(C)c(C)oc3c(C)c2oc1=O)C(=O)N[C@@H](Cc1ccccc1)C(=O)O (some centres not stated)	-13%	-11%	.	1%	.	21µM*
CNc1cccccc1=S	-7%	-2%	3.5µM*	-4%	?	?
N[C@@H](CSS(=O)(=O)O)C(=O)O	.	-4%	40µM*!	.	-6%	?
CCC[C@@H]1C[C@@H](C(=O)N[C@@H]([C@H]2O[C@H](SC)[C@H](OP(=O)(O)O)[C@@H](O)[C@H]2O)[C@H](C)Cl)N(C)C1	.	.	.	.	.	-3%
O=C(CCCN1CCN(c2ccc(F)cc2)CC1)NC1c2ccccc2CSc2ccccc21 (configuration not stated)	.	.	.	13%	.	.
COc1ccc(S(=O)(=O)c2c(C)c(NS(=O)(=O)c3ccccc3)cc(C)c2O)cc1	13%	2%	3%	3.2µM*!	-14%	20%
Cc1ccc(NC(=O)C(c2ccccc2)N2CCN(CC(=O)N3CCOCC3)CC2)cc1Cl (configuration not stated)	-9%	.	28µM*	1%	.	11µM*
CCOc1ccc(OCc2ccc(C(=O)O)o2)cc1	-12%	3%	.	-25%	-6%	?
COCc1cc(C)nc(N/N=C/c2ccc(-c3ccc(C(=O)O)c(Cl)c3)o2)c1C#N	.	-1%	28µM*	.	?	?
CC[C@H]1OC(=O)[C@H](C)C(=O)[C@H](C)[C@@H](O[C@@H]2O[C@H](C)C[C@H](N(C)C)[C@H]2O)[C@](C)(OC)C[C@@H](C)C(=O)[C@H](C)[C@H]2N(CCCCn3cnc(-c4cccnc4)c3)C(=O)O[C@]12C	.	.	.	.	.	-4%
SMILES	Tb PGK inh	BLM helicase inh	TDP1 block	GLS inh	RECQ1 inh	APEX1 inh
O=c1cc(/N=C/c2coc3cc(Br)ccc3c2=O)[nH]c(=S)[nH]1	-6%	1%	5%	-15%	-3%	-1%
COc1ccc2cc(C(=O)Nc3ccccc3)sc(=O)c2c1OC	-7%	-10%	16µM*	1%	5%	1%
C/C(=N\Nc1cccc(C(=O)O)c1)c1cc2ccccc2o1	-14%	-8%	-2%	?	i	9%
CCCCNC(=O)CC1N=C2c3ccccc3N=C(SCC(=O)Nc3ccc(OC)cc3)N2C1=O (configuration not stated)	-10%	1%	6%	?	i	-6%
CC1=NN(c2ccc(Cl)c(C(=O)O)c2)C(=O)C1	-22%	-10%	.	13µM*	9%	?
Cc1ccc(-n2c(Cc3cccc4ccccc34)n[nH]c2=S)c(C)c1	-5%	-9%	5%	10µM*	i	4%
